A short description of test [1]: ATG_NFI_CIS: Attagene CIS-FACTORIAL HepG2 Assay for human Nuclear Factor I (NFI) (AID 2282989). The following applies: HepG2 cis-regulatory reporter, NFI response element transcription; actives raise or lower the signal. Put shortly: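 HepG2, transient MRTU, 24 h exposure; RNA→cDNA→PCR→FAM label→HpaI→CE fluorescence. Bidirectional fit, DMSO = baseline.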
In test [2] the target is Myc proto-oncogene protein (Homo sapiens) (UniProt P01106). Kind of test: ATG_Myc_CIS: Attagene CIS-FACTORIAL HepG2 Assay for human Myelocytomatosis (Myc) Proto-Oncogene Transcription Factor (AID 2282990). Particulars: HepG2, Attagene cis-reporter transcription factor activity; actives raise or lower the signal. Put shortly:
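Read-out: fluorescent reporter mRNA fragments resolved by capillary electrophoresis after RT-PCR. Human HepG2 liver cells carried transfected cis-element reporter units and were dosed for 24 h. Gain or loss of signal fitted relative to DMSO baseline.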

A short description of test [3]: ATG_NF_kB_CIS: Attagene CIS-FACTORIAL HepG2 Assay for human Nuclear Factor Kappa B (NF-kB) (AID 2282991). Particulars: HepG2 Attagene cis-factorial NF-kB reporter mRNA; actives raise or lower the signal. Put shortly:
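Fluorescence of labelled RT-PCR products separated by capillary electrophoresis gives reporter mRNA levels from transfected HepG2 cells exposed 24 h; values are fitted in both directions relative to DMSO.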

A short description of test [4]: ATG_Oct_MLP_CIS: Attagene CIS-FACTORIAL HepG2 Assay for human Octamer-Binding Transcription Factor (Oct) (AID 2282993). The following applies: HepG2 Attagene cis-factorial Oct reporter, mRNA; actives raise or lower the signal. The procedure, abridged:
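Multiplexed cis-reporter assay in human liver HepG2 cells, 24 h incubation. Reporter RNA amplified and labelled, then resolved by capillary electrophoresis; DMSO serves as negative control and baseline.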

Test [5] is described as follows: BSK_3C_TissueFactor: BioMAP Diversity Plus: 3C Assay for Tissue Factor Biomarker Activity (AID 2282997). Particulars: BioMAP 3C HUVEC, tissue factor biomarker readout; actives raise or lower the signal. Put shortly: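 Tissue factor on primary human umbilical vein endothelium was read by ELISA 24 h after dosing, gain or loss relative to DMSO. Cytotoxicity ran alongside via SRB (0.1%, TCA-fixed, 560 nm).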

Test [6] can be described thus: BSK_3C_uPAR: BioMAP Diversity Plus: 3C Assay for Urokinase-type plasminogen activator receptor (uPAR) Biomarker Activity (AID 2282998). Particulars: BioMAP 3C HUVEC, uPAR biomarker ELISA; actives raise or lower the signal. The procedure, abridged: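 Dose primary human umbilical vein endothelial cells, incubate 24 h, measure cell-surface uPAR by ELISA, then fit the signal in both directions against the DMSO negative control.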
For orientation: In an ELISA, binding on a coated surface is turned into a signal by an enzyme label.

Test [7] is described as follows: BSK_3C_VCAM1: BioMAP Diversity Plus: 3C Assay for Vascular cell adhesion molecule 1 (VCAM1) Biomarker Activity (AID 2282999). The following applies: BioMAP 3C HUVEC, VCAM1 ELISA, cytokine-stimulated; actives raise or lower the signal. The procedure, abridged: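 HUVEC primary cells, 24 h compound exposure; VCAM-1 by ELISA; gain/loss of signal fitted bidirectionally vs DMSO baseline.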

The nature of test [8]: BSK_4H_Eotaxin3: BioMAP Diversity Plus: 4H Assay for Eotaxin 3 Biomarker Activity (AID 2283000).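 Note: CCL26 protein level quantified by ELISA in parallel with SRB cytotoxicity check.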 Particulars: primary human endothelial cells (HUVEC); actives raise or lower the signal. The procedure, abridged: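 Human umbilical vein endothelial cells (BSK_4H system) dosed with test chemical; Eotaxin-3 (CCL26) measured by ELISA 24 h after dosing. Bidirectional curve fitting relative to DMSO negative control as baseline.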

Test [9] can be described thus: ATG_NRF2_ARE_CIS: Attagene CIS-FACTORIAL HepG2 Assay for human Nuclear Factor Erythroid 2 Related Factor 2 (NFR2) response to Antioxidant Response Elements (ARE) (AID 2282992). The following applies: HepG2 Attagene ARE/NRF2 reporter, transcription factor activity; actives raise or lower the signal. The procedure, abridged: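 Endogenous transcription factor activity read out as reporter transcript levels (RT-PCR plus capillary electrophoresis, fluorescence) in transiently transfected HepG2 cells. Measured at 24 h after dosing; gain or loss of signal fitted versus DMSO.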

Test [10] addresses Cellular tumor antigen p53 (Homo sapiens) (UniProt P04637). In words: ATG_p53_CIS: Attagene CIS-FACTORIAL HepG2 Assay for human p53 Transcription Factor (AID 2282994). The following applies: HepG2 p53 cis-element reporter, Attagene mRNA; actives raise or lower the signal. Put shortly:
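Endogenous p53 activity read in transiently transfected HepG2 from a cis-element-driven reporter transcript after 24 h exposure. RNA reverse-transcribed, PCR-amplified, fluorescently labelled and sized by capillary electrophoresis; gain or loss fitted against DMSO baseline.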

Calls of active or inactive are those of the source. Rule for the calls: active = hit-call score of the fitted dose curve at least 0.9, where 1 is the maximum; inactive = score below 0.9.

Sequence of Cellular tumor antigen p53 (Homo sapiens) (P04637 whole entry, looked up): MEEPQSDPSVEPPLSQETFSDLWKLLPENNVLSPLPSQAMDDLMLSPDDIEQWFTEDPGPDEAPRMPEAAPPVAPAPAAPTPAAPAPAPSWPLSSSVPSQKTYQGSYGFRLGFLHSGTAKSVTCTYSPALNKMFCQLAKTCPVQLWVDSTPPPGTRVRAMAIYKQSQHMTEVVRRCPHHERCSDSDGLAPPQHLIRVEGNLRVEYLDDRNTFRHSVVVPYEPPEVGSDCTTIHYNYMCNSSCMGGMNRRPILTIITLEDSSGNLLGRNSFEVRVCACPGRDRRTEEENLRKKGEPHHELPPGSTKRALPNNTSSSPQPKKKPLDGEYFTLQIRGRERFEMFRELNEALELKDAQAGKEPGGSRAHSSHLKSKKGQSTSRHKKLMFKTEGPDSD
Sequence of Myc proto-oncogene protein (Homo sapiens) (P01106 whole entry, looked up, the tested form may be a part): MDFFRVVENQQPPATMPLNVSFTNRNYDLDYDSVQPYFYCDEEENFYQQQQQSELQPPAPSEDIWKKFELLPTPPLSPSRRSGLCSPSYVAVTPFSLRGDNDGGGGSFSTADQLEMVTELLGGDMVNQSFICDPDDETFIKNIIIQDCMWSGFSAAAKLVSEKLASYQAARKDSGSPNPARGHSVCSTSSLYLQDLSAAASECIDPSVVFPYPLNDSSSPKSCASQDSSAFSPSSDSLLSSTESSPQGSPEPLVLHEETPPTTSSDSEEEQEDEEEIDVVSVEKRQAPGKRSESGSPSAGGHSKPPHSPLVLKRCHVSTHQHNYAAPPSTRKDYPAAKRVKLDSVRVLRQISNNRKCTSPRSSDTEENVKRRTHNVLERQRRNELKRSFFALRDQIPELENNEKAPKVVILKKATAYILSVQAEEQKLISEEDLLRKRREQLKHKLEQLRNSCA

`CC1=CC(=O)NS(=O)(=O)O1`: the outcome in test [1], in [2], in [3] and in [4] was inactive.

As to `CCCCC(CC)COC(=O)/C=C\C(=O)OCC(CC)CCCC` (stereo not drawn), the concentration at half-maximal activity (AC50) – broadly, the concentration at which the activity in the assay is half-maximal – in test [3] is 45.6 µM (active). Moreover, the result in [5], in test [6], in [7] and in test [8] was inactive.

For `CC(C)=CCC[C@](C)(O)[C@@H]1CC=C(C)CC1`, the compound was classed as inactive in test [1], in [2], in test [9], in test [4] and in test [10].

Take `CCCCO`: the outcome in test [1], in test [2], in test [9], in test [4] and in test [10] was inactive.

Take `CC(C#N)(CCC(=O)O)N=NC(C)(C#N)CCC(=O)O` (stereo not drawn): the outcome in [1], in [2], in test [9], in test [4] and in test [10] was inactive.

For the compound `Cc1ccccc1C=O`, the compound was classed as inactive in [1], in [2], in test [9], in [4] and in test [10].

Turning to `CCC(=O)/C=C/C1C(C)=CCCC1(C)C` (stereo not drawn), the call in test [1], in [2], in test [4] and in test [10] was inactive. For the same compound, the AC50 in [9] was 40.4 µM (active).

Regarding `CC1(C)[C@@H]2CC[C@@]1(C)[C@H](O)C2`, the result in test [1], in [2], in test [9], in test [4] and in test [10] was inactive.

With `CCCCCCCCCCC(CO)CCCCCCCC` (stereo not drawn), the result in [1], in [2], in test [9], in test [4] and in [10] was inactive.

In the case of `CCC(C)CCCC(C)(C)O` (stereo not drawn), the compound was called inactive in [1], in [2], in test [9], in test [4] and in [10].

Consider `COC(=O)OC`, for which the outcome in [1], in test [2], in test [9], in test [4] and in [10] was inactive.

With `CC(C)=CCC[C@H](C)CC=O`, the compound was classed as inactive in [1], in test [2], in test [9], in test [4] and in test [10].

`O=C1CCc2ccccc2O1`: the compound was classed as inactive in test [1], in test [2], in test [9], in test [4] and in test [10].

As to `CCCCCCCCCCCCSC`, the compound was called inactive in [1], in test [2], in test [9], in [4] and in test [10].

For the compound `NCCOCCO`, the compound was classed as inactive in test [1], in test [2], in test [9], in test [4] and in [10].

In the case of `CO[Si](C)(OC)c1ccccc1`, the compound was classed as inactive in [1], in test [2], in test [4] and in [10]. The concentration at half-maximal activity (AC50) in test [9] is 16.2 µM (active).

For `CC(=O)O[C@H](CC(=O)[O-])C[N+](C)(C)C`, the outcome in test [1], in test [2], in [9], in test [4] and in test [10] was inactive.

For the compound `CCCCCCCCCCCCN(CCCCCCCCCCCC)CCCCCCCCCCCC`, the result in test [1], in [2], in [9], in test [4] and in [10] was inactive.

As to `O=C(O)CCSCCC(=O)O`, the call in test [1], in [2], in [9], in [4] and in test [10] was inactive.

For the compound `Cc1ccc(C=O)cc1`, the compound was called inactive in test [1], in test [2], in test [9], in test [4] and in test [10].

`CCOc1ccccc1OCC`: the compound was called inactive in [1], in test [2], in [9], in test [4] and in test [10].

As to `CCCC(=O)C(C)=O`, the compound was called inactive in [1], in [2], in test [9], in test [4] and in test [10].

Consider `CC(C)C1CCC(O)CC1` (stereo not drawn), for which the call in test [1], in [2], in test [9], in test [4] and in test [10] was inactive.

`OCC(CO)(CO)COCC(CO)(CO)CO`: the compound was classed as inactive in [1], in [2], in test [9], in test [4] and in test [10].

As to `CCCCCNCCCCC`, the compound was classed as inactive in [1], in test [2], in [9], in test [4] and in test [10].

Turning to `CC(=O)Nc1ccc(CC(=O)O)cc1`, the compound was classed as inactive in test [1], in [2], in [9], in test [4] and in [10].

For `C=CCOC(=O)CCC1CCCCC1`, the result in [1], in test [2], in test [9], in test [4], in [10] and in test [5] was inactive. In addition, the result in test [6], in test [7] and in test [8] was inactive.

For the compound `O=C(Cl)c1cccc(C(=O)Cl)c1`, the compound was called inactive in test [1], in test [2], in [9], in [4] and in [10].

Consider `CC(C)[C@@H]1CC[C@@H](C)CC1=O`, for which the compound was called inactive in test [1], in [2], in [9], in test [4] and in [10].

With `CNCCO`, the call in [1], in test [2], in test [9], in [4] and in test [10] was inactive.

As to `CCC(C(=O)NC(N)=O)c1ccccc1` (stereo not drawn), the outcome in test [1], in test [2], in test [9], in test [4] and in test [10] was inactive.

With `Cc1ncc([N+](=O)[O-])n1C`, the result in test [1], in [2], in test [9], in [4] and in [10] was inactive.

As for `CCN(CC)c1ccc2c(-c3ccccc3C(=O)O)c3ccc(=[N+](CC)CC)cc-3oc2c1`, the compound was classed as inactive in test [1], in test [2], in [4] and in test [10]. For the same compound, the concentration at half-maximal activity (AC50) in test [9] is 36.7 µM (active).

For the compound `CCOC(=S)SSC(=S)OCC`, the result in [1], in [2], in [9], in test [4] and in test [10] was inactive.

As for `C=C(C)C(=O)O`, the compound was classed as inactive in [1], in test [2], in test [9], in test [4] and in test [10].

Take `CCCCCCCCCCN`: the result in test [1], in test [2], in test [9], in [4] and in test [10] was inactive.

Consider `CCCCCC(=O)OCCc1ccccc1`, for which the result in test [1], in test [2], in test [9], in [4] and in test [10] was inactive.

Turning to `C=CC(=O)OCCn1c(=O)n(CCOC(=O)C=C)c(=O)n(CCOC(=O)C=C)c1=O`, the result in test [1] and in test [2] was inactive. Also, the values for the concentration at half-maximal activity (AC50) in [9], in test [4] and in test [10] were 0.811 µM (active), 8.38 µM (active) and 24.3 µM (active), respectively.
